The text below walks through data of PubChem BioAssay (Tox21).

“And” between values parts separate entries of the source, which are not always exact repeats. Equal entries are not always repeated. Results filed as inconclusive are left out. The source holds several records for some structures; these can differ, active in one and inactive in another. The source made the active and inactive calls. Unless noted, calls follow the shape of the dose curve; as a rule, active = well fitted curve in the direction sought with a large enough effect in the repeat runs; inconclusive = weak or mixed curves; inactive = no such curve, though single readings can be large; an effect the other way counts as inactive or inconclusive.

Experiment [1] concerns the target Acetylcholinesterase (Homo sapiens) (UniProt P22303). The experiment is described as follows: Acetylcholinesterase (AChE) small molecule antagonists: enzyme-based qHTS assay (AID 1347397; calls by dose curve; also: nearly all actives have a fitted effect of over 55% in size). To be noted: Potency: AChE enzyme activity inhibition; outcome: AChE enzyme activity inhibition. In outline:
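Colorimetric DTNB readout of acetylthiocholine hydrolysis, 10 min at room temperature, after 30 min room-temperature exposure of 50 mU/mL recombinant human enzyme to compound; DMSO vehicle control.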
In general terms: Quantitative high-throughput screening tests each substance at several concentrations.

The target is the same in experiment [2]. Kind of experiment: Acetylcholinesterase (AChE) small molecule antagonists: fluorescence cell-based qHTS assay (AID 1347398; calls by dose curve; also: nearly all actives have a fitted effect of over 50% in size). To be noted: Potency: AChE activity; outcome: AChE activity. Put shortly:
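Cellular AChE activity read as thiocholine from acetylthiocholine hydrolysis, detected by Thiolite Green fluorescence at 490/520 nm after 40 min at room temperature. Compounds were pre-incubated 30 min at 37 C on adherent SH-SY5Y cells.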

Experiment [3] shares this target. The experiment is described as follows: Acetylcholinesterase (AChE) small molecule antagonists: enzyme-based qHTS assay with human liver microsomes (AID 1347399; calls by dose curve; also: nearly all actives have a fitted effect of over 60% in size). To be noted: Potency: qHTS inhibition; outcome: qHTS inhibition. In outline:
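Recombinant human AChE (50 mU/mL in the enzyme mix) and human liver microsomes (0.25 mg/mL final) were preincubated with compound and NADPH (0.25 mg/mL final) for 30 min at 37 C. Acetylthiocholine/DTNB was then added; thiocholine was read colorimetrically after 10 min at room temperature.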

For experiment [4], the target named is Cytochrome P450 2D6 (Homo sapiens) (UniProt P10635). Kind of experiment: Cytochrome P450 Family 2 Subfamily D Member 6 (CYP2D6) small molecule antagonists: luciferase reporter qHTS assay (AID 1671196). Also: nearly all actives have a fitted effect of over 50% in size. In outline: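 Enzyme and proluciferin substrate were first combined with test chemical for 10 min at room temperature. Adding NADPH regeneration solution started a 1 h reaction, stopped with luciferin detection reagent and read by luminescence 20 min later.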
Sequence of Cytochrome P450 2D6 (Homo sapiens) (P10635 whole entry, looked up): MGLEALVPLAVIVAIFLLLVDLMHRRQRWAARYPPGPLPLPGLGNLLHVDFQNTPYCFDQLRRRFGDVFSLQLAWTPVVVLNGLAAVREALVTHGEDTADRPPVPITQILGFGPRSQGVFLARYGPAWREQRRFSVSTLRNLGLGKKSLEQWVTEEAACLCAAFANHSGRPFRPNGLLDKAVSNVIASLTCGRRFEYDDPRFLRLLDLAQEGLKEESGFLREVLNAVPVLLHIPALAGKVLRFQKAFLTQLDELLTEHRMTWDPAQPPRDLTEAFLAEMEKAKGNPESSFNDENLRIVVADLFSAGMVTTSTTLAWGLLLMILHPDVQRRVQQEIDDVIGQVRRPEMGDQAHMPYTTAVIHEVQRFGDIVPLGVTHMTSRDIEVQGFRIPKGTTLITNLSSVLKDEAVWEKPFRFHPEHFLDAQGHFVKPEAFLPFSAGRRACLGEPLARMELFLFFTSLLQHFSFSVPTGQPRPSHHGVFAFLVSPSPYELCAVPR
(In a reporter assay the amount or activity of a reporter protein is the signal.)

Experiment [5] concerns the target Cytochrome P450 2C19 (Homo sapiens) (UniProt P33261). Kind of experiment: Cytochrome P450 Family 2 Subfamily C Member 19 (CYP2C19) small molecule antagonists: luciferase reporter qHTS assay (AID 1671197). Also: nearly all actives have a fitted effect of over 65% in size. Put shortly:
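P450-Glo CYP2C19 screening system; proluciferin substrate; DMSO compound stocks; 10 min RT preincubation; NADPH regeneration, 1 h at 37C; luciferin detection reagent, 20 min RT; luminescence as RLU.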

The target of experiment [6] is Cytochrome P450 2C9 (Homo sapiens) (UniProt P11712). The experiment is described as follows: Cytochrome P450 Family 2 Subfamily C Member 9 (CYP2C9) small molecule antagonists: luciferase reporter qHTS assay (AID 1671198). Also: nearly all actives have a fitted effect of over 50% in size. In outline:
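Enzyme-substrate mix preincubated with compound 10 min at room temperature; reaction started with NADPH regeneration solution, 1 h 37C. Luminescent luciferin product read after 20 min detection reagent.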

Experiment [7] has as its target Cytochrome P450 1A2 (Homo sapiens) (UniProt P05177). The experiment is described as follows: Cytochrome P450 Family 1 Subfamily A Member 2 (CYP1A2) small molecule antagonists: luciferase reporter qHTS assay (AID 1671199). Also: nearly all actives have a fitted effect of over 50% in size. In outline:
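Compounds were incubated with CYP1A2 and a luminogenic proluciferin substrate for 10 min at room temperature before the reaction was started with NADPH regeneration solution. After 1 h, detection reagent was added and light output, proportional to CYP activity, was recorded.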

Experiment [8] addresses Voltage-gated inwardly rectifying potassium channel KCNH2 (Homo sapiens) (UniProt Q12809). The experiment is described as follows: Human Ether-a-go-go-Related Gene (hERG) channel small molecule antagonists: fluorescence cell-based qHTS assay (AID 1671200). Also: nearly all actives have a fitted effect of over 50% in size. Put shortly: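 Kinetic two-minute fluorescence traces, sampled at 1 s, were collected following thallium stimulus of U2OS cells (1000 per well) that had been cultured overnight at 37 C and loaded with FluxOR II.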
(hERG is a cardiac potassium channel; its block is linked to QT prolongation.)

Experiment [9] has as its target Cytochrome P450 3A4 (Homo sapiens) (UniProt P08684). The experiment is described as follows: Cytochrome P450 Family 3 Subfamily A Member 4 (CYP3A4) small molecule antagonists: luciferase reporter qHTS assay (AID 1671201). Also: nearly all actives have a fitted effect of over 50% in size. In outline:
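Proluciferin-to-luciferin conversion by CYP3A4, NADPH-regenerated, 1 h RT; luminescence read as RLU. Ketoconazole as control.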
Potency is read from the fitted curve at half-maximal effect.

Sequence of Cytochrome P450 3A4 (Homo sapiens) (P08684 whole entry, looked up): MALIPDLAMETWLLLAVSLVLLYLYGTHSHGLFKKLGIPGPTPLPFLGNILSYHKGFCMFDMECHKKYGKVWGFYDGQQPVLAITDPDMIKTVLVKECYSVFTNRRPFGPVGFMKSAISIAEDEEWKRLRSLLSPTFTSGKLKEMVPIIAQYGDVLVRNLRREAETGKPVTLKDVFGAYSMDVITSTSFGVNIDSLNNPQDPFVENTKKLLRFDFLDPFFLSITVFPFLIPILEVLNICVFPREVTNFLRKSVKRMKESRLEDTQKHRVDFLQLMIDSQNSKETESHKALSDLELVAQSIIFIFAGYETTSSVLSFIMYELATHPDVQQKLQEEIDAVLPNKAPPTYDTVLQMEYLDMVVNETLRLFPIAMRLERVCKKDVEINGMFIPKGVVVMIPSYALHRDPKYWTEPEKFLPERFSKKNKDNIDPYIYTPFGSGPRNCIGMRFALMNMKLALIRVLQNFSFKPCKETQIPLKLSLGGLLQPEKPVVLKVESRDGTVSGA
Sequence of Cytochrome P450 2C19 (Homo sapiens) (P33261 whole entry, looked up): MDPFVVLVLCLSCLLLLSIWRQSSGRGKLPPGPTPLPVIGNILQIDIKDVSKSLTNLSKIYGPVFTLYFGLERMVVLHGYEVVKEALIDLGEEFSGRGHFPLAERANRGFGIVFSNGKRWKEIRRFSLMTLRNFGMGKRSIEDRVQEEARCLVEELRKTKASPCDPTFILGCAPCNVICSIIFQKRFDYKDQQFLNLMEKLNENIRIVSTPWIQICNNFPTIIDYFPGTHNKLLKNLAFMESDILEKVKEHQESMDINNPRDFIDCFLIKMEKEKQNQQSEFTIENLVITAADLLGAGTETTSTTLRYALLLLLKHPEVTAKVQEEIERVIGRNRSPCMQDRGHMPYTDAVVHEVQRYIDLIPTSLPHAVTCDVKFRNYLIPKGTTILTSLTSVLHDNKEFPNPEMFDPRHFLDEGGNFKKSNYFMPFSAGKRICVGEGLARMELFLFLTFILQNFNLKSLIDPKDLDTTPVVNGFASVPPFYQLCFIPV
Sequence of Acetylcholinesterase (Homo sapiens) (P22303 whole entry, looked up): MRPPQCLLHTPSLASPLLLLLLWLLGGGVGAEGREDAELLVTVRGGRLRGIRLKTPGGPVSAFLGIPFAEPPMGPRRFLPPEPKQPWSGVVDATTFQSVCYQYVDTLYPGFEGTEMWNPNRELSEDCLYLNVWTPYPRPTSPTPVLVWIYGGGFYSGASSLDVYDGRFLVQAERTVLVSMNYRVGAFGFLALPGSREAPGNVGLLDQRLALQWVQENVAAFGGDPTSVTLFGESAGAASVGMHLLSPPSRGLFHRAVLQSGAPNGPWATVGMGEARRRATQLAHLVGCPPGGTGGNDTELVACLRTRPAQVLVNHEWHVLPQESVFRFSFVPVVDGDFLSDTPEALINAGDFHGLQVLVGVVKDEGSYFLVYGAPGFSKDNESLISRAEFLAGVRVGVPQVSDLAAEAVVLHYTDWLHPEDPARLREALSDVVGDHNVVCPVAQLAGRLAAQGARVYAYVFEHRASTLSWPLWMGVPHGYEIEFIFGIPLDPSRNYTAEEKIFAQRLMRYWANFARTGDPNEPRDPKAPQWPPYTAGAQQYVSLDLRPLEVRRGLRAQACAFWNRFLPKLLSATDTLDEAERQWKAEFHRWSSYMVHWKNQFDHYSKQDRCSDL
Sequence of Cytochrome P450 2C9 (Homo sapiens) (P11712 whole entry, looked up): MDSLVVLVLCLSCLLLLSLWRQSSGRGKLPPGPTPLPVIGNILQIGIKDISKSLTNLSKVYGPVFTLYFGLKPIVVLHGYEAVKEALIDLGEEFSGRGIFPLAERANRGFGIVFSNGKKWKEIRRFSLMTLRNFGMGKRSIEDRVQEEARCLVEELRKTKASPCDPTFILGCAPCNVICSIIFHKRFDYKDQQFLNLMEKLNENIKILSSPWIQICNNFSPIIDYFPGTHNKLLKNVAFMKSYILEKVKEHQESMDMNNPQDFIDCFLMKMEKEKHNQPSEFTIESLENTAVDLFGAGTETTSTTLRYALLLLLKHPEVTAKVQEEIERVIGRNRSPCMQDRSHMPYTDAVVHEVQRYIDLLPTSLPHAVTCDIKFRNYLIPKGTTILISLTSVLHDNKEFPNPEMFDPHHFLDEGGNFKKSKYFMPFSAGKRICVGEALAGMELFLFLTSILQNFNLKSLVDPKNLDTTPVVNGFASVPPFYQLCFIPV
Sequence of Cytochrome P450 1A2 (Homo sapiens) (P05177 whole entry, looked up): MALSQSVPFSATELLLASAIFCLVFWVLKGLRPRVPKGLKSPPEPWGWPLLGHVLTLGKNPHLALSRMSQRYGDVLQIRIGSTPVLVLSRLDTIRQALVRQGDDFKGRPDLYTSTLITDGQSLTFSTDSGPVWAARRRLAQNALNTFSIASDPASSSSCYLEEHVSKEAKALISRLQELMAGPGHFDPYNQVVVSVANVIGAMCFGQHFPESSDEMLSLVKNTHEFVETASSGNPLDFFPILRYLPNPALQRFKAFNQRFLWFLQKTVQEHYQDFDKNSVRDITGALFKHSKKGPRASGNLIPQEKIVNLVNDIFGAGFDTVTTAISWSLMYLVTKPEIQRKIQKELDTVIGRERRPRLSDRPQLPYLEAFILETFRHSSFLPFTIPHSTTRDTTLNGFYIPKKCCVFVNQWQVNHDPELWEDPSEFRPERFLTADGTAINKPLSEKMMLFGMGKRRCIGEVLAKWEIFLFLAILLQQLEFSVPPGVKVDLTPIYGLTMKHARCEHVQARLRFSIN
Sequence of Voltage-gated inwardly rectifying potassium channel KCNH2 (Homo sapiens) (Q12809 whole entry, looked up): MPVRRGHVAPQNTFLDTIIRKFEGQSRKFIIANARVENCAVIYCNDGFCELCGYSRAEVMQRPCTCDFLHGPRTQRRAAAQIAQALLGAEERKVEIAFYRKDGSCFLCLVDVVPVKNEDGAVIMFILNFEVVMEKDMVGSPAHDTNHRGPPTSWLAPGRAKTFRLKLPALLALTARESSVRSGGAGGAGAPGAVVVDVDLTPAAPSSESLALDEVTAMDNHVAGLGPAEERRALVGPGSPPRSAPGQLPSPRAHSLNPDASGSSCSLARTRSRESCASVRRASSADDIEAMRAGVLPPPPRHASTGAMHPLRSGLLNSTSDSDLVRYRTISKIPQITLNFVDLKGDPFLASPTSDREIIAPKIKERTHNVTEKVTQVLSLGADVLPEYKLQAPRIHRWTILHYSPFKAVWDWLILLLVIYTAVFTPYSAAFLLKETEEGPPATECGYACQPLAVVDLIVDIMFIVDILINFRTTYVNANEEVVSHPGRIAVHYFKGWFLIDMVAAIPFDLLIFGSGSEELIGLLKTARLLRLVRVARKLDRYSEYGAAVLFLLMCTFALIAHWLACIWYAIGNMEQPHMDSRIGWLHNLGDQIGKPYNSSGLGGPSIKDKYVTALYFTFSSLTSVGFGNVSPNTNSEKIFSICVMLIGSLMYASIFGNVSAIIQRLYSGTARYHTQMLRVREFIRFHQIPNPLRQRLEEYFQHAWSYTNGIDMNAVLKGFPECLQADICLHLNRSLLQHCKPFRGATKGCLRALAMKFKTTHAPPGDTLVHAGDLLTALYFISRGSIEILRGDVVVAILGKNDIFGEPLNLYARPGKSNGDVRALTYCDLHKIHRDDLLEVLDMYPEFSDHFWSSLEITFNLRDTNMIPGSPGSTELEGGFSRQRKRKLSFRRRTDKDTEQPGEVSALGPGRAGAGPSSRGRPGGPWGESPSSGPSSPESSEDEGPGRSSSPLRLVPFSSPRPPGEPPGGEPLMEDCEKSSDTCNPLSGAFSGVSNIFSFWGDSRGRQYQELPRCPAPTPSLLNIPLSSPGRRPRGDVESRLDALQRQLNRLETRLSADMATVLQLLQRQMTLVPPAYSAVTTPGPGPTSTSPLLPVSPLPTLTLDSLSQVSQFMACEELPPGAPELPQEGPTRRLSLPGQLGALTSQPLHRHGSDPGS

With `CCOP(=O)(SC(C)CC)N1CCSC1=O` (centres undefined), the Potency entry in [1], in experiment [2], in experiment [3], in experiment [4] and in experiment [8] was “inactive” each time. For the same molecule, the Potency in experiment [5] was 79.6 µM (active); in experiment [6], 63.3 µM (active); in [7] it was 35.6 µM (active).

For `CC(C)(C)NCC(O)c1ccccc1Cl` (centres undefined), the Potency entry in [1], in [2], in experiment [3], in experiment [5], in experiment [6] and in experiment [7] was “inactive” in each case. Also, the Potency result in experiment [8] and in experiment [9] was “inactive” throughout. In addition, the Potency in experiment [4] is 9.77 µM (active).

`CC(C)(C)NCC(O)c1cc(Cl)c(N)c(C(F)(F)F)c1` (centres undefined): the Potency result in experiment [1], in [2], in [3], in [5], in [6] and in experiment [7] was “inactive” throughout. In addition, the Potency result in experiment [8] and in [9] was “inactive” in each case. Further, the Potency in experiment [4] is 15.5 µM (active).

On to `CCC(C)(C)c1ccc(O)c(C(C)(C)CC)c1`, for which the Potency result in experiment [1], in experiment [2], in [3] and in experiment [8] was “inactive” throughout. In addition, the Potency in [4] is 35.2 µM (active) and 31.7 µM (active); in [5] it was 4.97 µM (active) and 1.78 µM (active); in experiment [6], 4.43 µM (active) and 5.64 µM (active); in experiment [7], 19.8 µM (active) and 31.7 µM (active); in experiment [9], 19.8 µM (active) and 25.2 µM (active).

For the molecule `C[C@H]1[C@@H]2Cc3ccc(O)cc3[C@@]1(C)CCN2C`, the Potency was 33.9 µM (active) in [1]; 2.14 µM (active) in experiment [2]; 191 µM (active) in experiment [3]; 33.9 µM (active) in experiment [4]; 53.8 µM (active) in experiment [5]. The Potency result in experiment [6], in [7], in [8] and in [9] was “inactive” each time.

`O=[N+]([O-])O[C@H]1CO[C@H]2[C@@H]1OC[C@H]2O[N+](=O)[O-]`: the Potency result in experiment [1], in experiment [2], in experiment [3], in experiment [4], in [5] and in experiment [6] was “inactive” each time. Besides, the Potency result in experiment [7], in [8] and in experiment [9] was “inactive” each time.

For the molecule `CCCCCCCCCCCC[N+](C)(C)CCOc1ccccc1`, the Potency is 63.3 µM (active) in [1]; 35.6 µM (active) in [2]; 3.56 µM (active) and 4.36 µM (active) in experiment [4]; 56.4 µM (active) in [5]; 63.3 µM (active) in experiment [6]; 79.7 µM (active) and inactive in experiment [7]. Further, the Potency in [8] is 776 nM (active) and 1.34 µM (active). For the same molecule, the Potency entry in experiment [3] and in experiment [9] was “inactive” in each case.

For the molecule `CC[N+]1(CCOC(=O)C(O)(c2ccccc2)c2ccccc2)CCCCC1`, the Potency result in experiment [1], in experiment [2], in experiment [3], in experiment [5], in experiment [6] and in experiment [7] was “inactive” in each case. The Potency entry in experiment [8] and in [9] was “inactive” each time. Moreover, the Potency in [4] is 0.977 µM (active).

Turning to `O=C1c2ccccc2C(=O)N1SC(Cl)(Cl)Cl`, the Potency result in experiment [1], in [2], in experiment [3], in experiment [4] and in experiment [9] was “inactive” throughout. Further, the Potency is 78.5 µM (active) and 20 µM (active) in experiment [5]; 24.8 µM (active) and 11.2 µM (active) in [6]; 24.8 µM (active) and 22.4 µM (active) in [7]; 24.2 µM (active) and 38.9 µM (active) in experiment [8].

Take `CC(Cc1ccccc1)NCc1ccccc1Cl` (centres undefined): the Potency result in experiment [1], in experiment [2], in experiment [3], in experiment [6] and in experiment [8] was “inactive” in each case. Besides, the Potency in experiment [4] is 0.174 µM (active); in experiment [5], 1.38 µM (active); in experiment [7], 15.5 µM (active).

`OCCCl`: the Potency result in experiment [1], in [2], in experiment [3], in experiment [4], in experiment [5] and in [6] was “inactive” in each case. The Potency result in experiment [7], in experiment [8] and in [9] was “inactive” in each case.

Regarding `O=C(N/N=C/c1ccc([N+](=O)[O-])o1)c1cc([N+](=O)[O-])cc([N+](=O)[O-])c1O`, the Potency entry in experiment [1], in experiment [2], in experiment [3], in experiment [4], in experiment [5] and in [7] was “inactive” each time. The Potency entry in experiment [8] and in [9] was “inactive” each time. For the same molecule, the Potency in experiment [6] is 30.9 µM (active).

`CC(C)(C)N(NC(=O)c1ccc(Cl)cc1)C(=O)c1ccccc1`: the Potency entry in [1], in experiment [2], in [3], in [4] and in experiment [8] was “inactive” each time. The Potency in [5] is 4.45 µM (active); in experiment [6], 11.2 µM (active); in experiment [7], 39.7 µM (active); in experiment [9], 7.92 µM (active).

As for `C[C@H](N)[C@H](O)c1ccc(O)c(O)c1`, the Potency entry in experiment [1], in experiment [3], in experiment [4], in experiment [5], in experiment [6] and in experiment [7] was “inactive” throughout. Moreover, the Potency entry in experiment [8] and in experiment [9] was “inactive” each time. In [2], the Potency was 0.776 µM (active).

Turning to `CCOC(C(=O)OCCN(C)C)(c1ccccc1)c1ccccc1`, the Potency result in [1], in experiment [2], in experiment [3], in [7] and in experiment [8] was “inactive” each time. Also, the Potency was 2.75 µM (active) in experiment [4], 8.71 µM (active) in [5] and 11 µM (active) in experiment [6].

In the case of `Nc1ccccc1C(=O)OCC(O)CO` (centres undefined), the Potency result in experiment [1], in [2], in experiment [3], in [4], in [5] and in experiment [6] was “inactive” throughout. Further, the Potency entry in experiment [7], in experiment [8] and in [9] was “inactive” each time.

For the molecule `CCCC[N+]1(C)[C@@H]2CC(OC(=O)[C@H](CO)c3ccccc3)C[C@H]1[C@@H]1O[C@@H]12` (some centres undefined), the Potency result in experiment [1], in experiment [2], in experiment [3], in experiment [5], in [6] and in experiment [7] was “inactive” in each case. The Potency entry in [8] and in [9] was “inactive” throughout. Further, in experiment [4], the Potency is 1.55 µM (active).

Regarding `C=CC(=O)OCC`, the Potency entry in experiment [1], in [2], in experiment [3], in experiment [4], in [5] and in experiment [6] was “inactive” throughout. Also, the Potency result in experiment [7], in experiment [8] and in experiment [9] was “inactive” each time.

With `CC(CC(C(N)=O)(c1ccccc1)c1ccccc1)N(C)C` (centres undefined), the Potency entry in experiment [1], in experiment [2], in experiment [3], in experiment [5], in experiment [6] and in [7] was “inactive” each time. For the same molecule, the Potency entry in experiment [8] and in [9] was “inactive” each time. Besides, the Potency in experiment [4] is 6.17 µM (active).

For `C=CCc1ccc(OC(=O)Cc2ccccc2)c(OC)c1`, the Potency entry in experiment [1], in experiment [2], in experiment [3] and in [8] was “inactive” each time. Also, the Potency in experiment [4] was 35.6 µM (active); in experiment [5] it was 22.4 µM (active); in experiment [6] it was 12.6 µM (active); in experiment [7] it was 35.6 µM (active); in [9], 11.2 µM (active).

With `C=CC(=O)NC(C)(C)CC(C)=O`, the Potency entry in experiment [1], in experiment [2], in [3], in experiment [5], in [6] and in [7] was “inactive” throughout. For the same molecule, the Potency result in experiment [8] and in [9] was “inactive” in each case. In [4], the Potency is 35.6 µM (active).

In the case of `COc1cc(CC(C)N)c(OC)cc1Br` (centres undefined), the Potency result in [1], in experiment [2], in [3], in experiment [5], in experiment [6] and in experiment [8] was “inactive” each time. In addition, the figures for the Potency in experiment [4] and in [7] were 26 µM (active) and 5.2 µM (active), respectively.
